A number with no mark means an inactive call. Records with an inconclusive call do not appear. Active and inactive are the calls of the source. Unless noted, the call rests on the fitted dose curve; in most records, active means well fitted curve in the direction sought with a large enough effect in the repeat runs; inconclusive means weak or mixed curves; inactive means no such curve, though single readings can be large; an effect the other way counts as inactive or inconclusive.

Experiment [1] concerns the target Estrogen receptor beta (Homo sapiens) (UniProt Q92731). Description: qHTS assay to identify small molecule agonists of the estrogen receptor beta (ER-beta) signaling pathway (AID 1259377; active means well fitted activation curve with a large enough effect in the signal ratio in the repeat runs, not every such curve was filed as active; the % refers to the signal ratio). An outline of the steps: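 HEK293T ER-beta-UAS-bla; 2% charcoal-stripped FBS; cells pre-incubated 6 hr, compound 16 hr, 37C/5% CO2; LiveBLAzer B/G FRET substrate 2 h RT; fluorescence intensity read.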
Background: In qHTS, concentration-response curves come from the screen itself.

Experiment [2] shares this target. Kind of experiment: qHTS assay to identify small molecule antagonists of the estrogen receptor beta (ER-beta) signaling pathway (AID 1259378; active means well fitted inhibition curve with a large enough effect in the signal ratio in the repeat runs, not every such curve was filed as active; the % refers to the signal ratio). An outline of the steps:
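ER-beta-UAS-bla HEK293T cells in 2% charcoal-stripped FBS medium treated with compound plus 1nM final 17-beta-estradiol for 16 hr at 37C. Beta-lactamase reporter read by FRET substrate fluorescence after 2 hours at room temperature.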

Experiment [3] can be described thus: qHTS assay to identify small molecule agonists of the androgen receptor (AR) signaling pathway in the presence of an antagonist - cell viability counter screen (AID 1259379).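 Further: MDA-kb2 human breast cancer cells carrying an MMTV luciferase reporter; series mostly up to about 92 µM; nearly all actives have a fitted effect of over 25% in size.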 An outline of the steps: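 Cytotoxicity is assessed by CellTiter-Fluor in MDA-kb2 cells carrying an MMTV-driven luciferase reporter. Cells receive 3.0uM nilutamide plus compounds at 15 concentrations and incubate 16 hr at 37C without CO2 before fluorescence reading.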

Experiment [4] is described as follows: qHTS assay to identify small molecule agonists of the estrogen receptor beta (ER-beta) signaling pathway - cell viability counter screen (AID 1259380). Further: nearly all actives have a fitted effect of over 30% in size. An outline of the steps:
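Cytotoxicity is measured in parallel with the reporter screen: after 16 hr compound exposure at 37C and a 2 hr LiveBLAzer step, CellTiter-Glo is added to the same ER-beta-UAS-bla HEK293T wells and luminescence read after 30 min.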

The target of experiment [5] is Androgen receptor (Homo sapiens) (UniProt P10275). Kind of experiment: qHTS assay to identify small molecule agonists of the androgen receptor (AR) signaling pathway in the presence of an antagonist (AID 1259381; calls by dose curve; further: nearly all actives have a fitted effect of over 15% in size). In outline: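 Agonist-mode confirmation screen: human MDA-kb2 cells stably expressing luciferase under an MMTV promoter bearing AR and GR response elements, co-treated with 3.0uM nilutamide (final). Luminescence measured after 16hr compound incubation.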

Experiment [6] is described as follows: qHTS assay to identify small molecule antagonists of the estrogen receptor beta (ER-beta) signaling pathway - cell viability counter screen (AID 1259382). Further: series mostly up to about 92 µM; nearly all actives have a fitted effect of over 55% in size. In outline: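 Cytotoxicity counter screen multiplexed with the beta-lactamase antagonist assay: GripTite HEK293T ER-beta-bla cells were treated 16 hr with test chemicals in the presence of 1nM 17-beta-estradiol, and viability was measured by CellTiter-Glo.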

A short description of experiment [7]: qHTS assay to identify small molecule agonists or antagonists of the thyroid stimulating hormone receptor (TSHR) signaling pathway - wild type cell line counter screen (AID 1259384; calls by dose curve). An outline of the steps: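 Wild-type Hek293 cells, 800/well, 18 h at 37C, then compound with Ro20-1724 for 30 min RT. cAMP by HTRF (cAMP-d2/anti-cAMP cryptate), 1 h RT, fluorescence read. 15 concentrations, triplicates.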

In experiment [8] the target is Thyrotropin receptor (Homo sapiens) (UniProt P16473). Kind of experiment: qHTS assay to identify small molecule antagonists of the thyroid stimulating hormone receptor (TSHR) signaling pathway (AID 1259385; calls by dose curve; further: nearly all actives have a fitted effect of over 20% in size). An outline of the steps:
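TSHR-HEK293 cells (800/well) plated 18 h, then compounds with Ro20-1724 and TSH at 1.5 ng/mL final, 30 min at room temperature. cAMP quantified by HTRF (cAMP-d2/anti-cAMP-cryptate, 1 h); 15 concentrations in triplicate.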

Experiment [9] in a line: qHTS assay to identify small molecule agonists of the estrogen receptor alpha (ER-alpha) signaling pathway in the presence of an antagonist - cell viability counter screen (AID 1259386).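 Further: series mostly up to about 92 µM; cells exposed to compounds for 22 h at 37 °C before the viability read; nearly all actives have a fitted effect of over 30% in size.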 An outline of the steps:
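Cytotoxicity was measured in parallel with the ERE-luciferase agonist screen, in the same wells. The cells were VM7Luc4E2, which endogenously express ER-alpha, and treatment was with compounds plus 10.0nM ICI-182,780 for 22hr.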

Experiment [10] deals with Progesterone receptor (Homo sapiens) (UniProt P06401). Kind of experiment: qHTS assay to identify small molecule agonists of the progesterone receptor (PR) signaling pathway (AID 1346784; calls by dose curve; further: nearly all actives have a fitted effect of over 30% in size). An outline of the steps:
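Beta-lactamase reporter read-out: after 16 hr compound treatment at 37C and a further 2 hr at room temperature with LiveBLAzer B/G FRET substrate, fluorescence was measured in PR-UAS-bla HEK 293T cells grown in 2% charcoal-stripped serum.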

Experiment [11] can be described thus: qHTS assay to identify small molecule antagonists of the progesterone receptor (PR) signaling pathway - cell viability counter screen (AID 1346798). Further: nearly all actives have a fitted effect of over 50% in size. Further: potency means the concentration at half of the fitted maximal effect. In outline: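 HEK293T PR-UAS-bla, 2% charcoal-stripped FBS; 4 hr pre-plate; cpd + R5020, 16 h 37C; LiveBLAzer read first; then CellTiter-Glo 30 min RT, luminescence.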
Experiment [12] can be described thus: qHTS assay to identify small molecule agonists of the progesterone receptor (PR) signaling pathway - cell viability counter screen (AID 1346799; calls by dose curve; further: nearly all actives have a fitted effect of over 45% in size; further: potency means the concentration at half of the fitted maximal effect). An outline of the steps:
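Luminescence from CellTiter-Glo, added after the beta-lactamase FRET read in the same wells, gave cytotoxicity in PR-UAS-bla HEK293T cells treated with compounds for 16 hr at 37C.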

A short description of experiment [13]: qHTS assay to identify small molecule antagonists of the TGF-beta/Smad signaling pathway - cell viability counter screen (AID 1346824). Further: nearly all actives have a fitted effect of over 50% in size. An outline of the steps: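 SBE-bla HEK 293T cells, incubated overnight, then compound plus 0.25 ng/mL TGF-beta1 (stock added) for 5 hr at 37 C. Viability was read in the same wells by CellTiter-Glo luminescence after 30 min at room temperature.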

A short description of experiment [14]: qHTS assay to identify small molecule agonists of the TGF-beta/Smad signaling pathway - cell viability counter screen (AID 1346829). Further: top concentration of the series differs between compounds; nearly all actives have a fitted effect of over 45% in size. In outline:
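In parallel with the Smad reporter read, viability of HEK 293T cells stably carrying SBE-bla is quantified by ATP luminescence following 5 hr compound treatment.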

The nature of experiment [15]: qHTS assay to identify small molecule antagonists of the sonic hedgehog signaling (Shh) pathway (AID 1259369; calls by dose curve; further: nearly all actives have a fitted effect of over 45% in size; further: potency means the concentration at half of the fitted maximal effect). An outline of the steps:
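Cells are plated and held 4hr at 37 C, compounds (DMSO) are pinned in, conditioned medium is added to stimulate the pathway, and after 24hr luciferase reagent is added for 30min before luminescence is read.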

Experiment [16] addresses Estrogen receptor (Homo sapiens) (UniProt P03372). Description: qHTS assay to identify small molecule agonists of the estrogen receptor alpha (ER-alpha) signaling pathway in the presence of an antagonist (AID 1259383; calls by dose curve; further: top concentration of the series differs between compounds; nearly all actives have a fitted effect of over 15% in size). An outline of the steps: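 Agonist-mode confirmation in the presence of the ER antagonist ICI-182,780 at 10.0nM final. Breast-derived VM7Luc4E2 reporter cells were exposed to compounds for 22hr, and ERE-driven luciferase was quantified by luminescence.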

The target in experiment [17] is Progesterone receptor (Homo sapiens) (UniProt P06401). Description: qHTS assay to identify small molecule antagonists of the progesterone receptor (PR) signaling pathway (AID 1346795; active means well fitted inhibition curve with a large enough effect in the signal ratio in the repeat runs, not every such curve was filed as active; the % refers to the signal ratio). In outline:
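Read-out is fluorescence from the LiveBLAzer B/G FRET substrate, cleaved by a UAS-controlled beta-lactamase in PR-UAS-bla HEK293T cells after 16 hr exposure to compound plus 1 nM promegestone (final), followed by 2 hr at room temperature.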

A short description of experiment [18]: qHTS assay to identify small molecule agonists of the TGF-beta/Smad signaling pathway (AID 1346859; active means well fitted activation curve with a large enough effect in the signal ratio in the repeat runs, not every such curve was filed as active; the % refers to the signal ratio; further: series mostly up to about 77 µM). In outline: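 SBE-bla HEK 293T, 4,000 cells/well, plated o/n; cpd in DMSO, 5 hr, 37 C/5% CO2; B/G FRET substrate 2 hr RT; ex 405, em 460/530 nm.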
The target in experiment [19] is Thyrotropin-releasing hormone receptor (Homo sapiens) (UniProt P34981). Description: qHTS assay to identify small molecule antagonists of the thyrotropin-releasing hormone receptor (TRHR) signaling pathway (AID 1346877; active means well fitted inhibition curve with a large enough effect in the repeat runs, not every such curve was filed as active; further: series mostly up to about 51 µM). In outline: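 Antagonism is measured as suppression of the calcium response to 1 nM TRH in TRHR-HEK293 cells that have been dye-loaded for 2 h at 37 °C after overnight plating. Each compound is tested at 15 concentrations in triplicate.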

The target is the same in experiment [20]. Kind of experiment: qHTS assay to identify small molecule agonists of the thyrotropin-releasing hormone receptor (TRHR) signaling pathway (AID 1346891; calls by dose curve; further: series mostly up to about 58 µM). An outline of the steps:
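Intracellular calcium rise, read as fluorescence every second for 3 min, served as the agonist signal in dye-loaded HEK293 cells expressing TRHR; each compound ran at 15 concentrations in triplicate.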

Chain of Thyrotropin-releasing hormone receptor (Homo sapiens) (P34981 whole entry, looked up): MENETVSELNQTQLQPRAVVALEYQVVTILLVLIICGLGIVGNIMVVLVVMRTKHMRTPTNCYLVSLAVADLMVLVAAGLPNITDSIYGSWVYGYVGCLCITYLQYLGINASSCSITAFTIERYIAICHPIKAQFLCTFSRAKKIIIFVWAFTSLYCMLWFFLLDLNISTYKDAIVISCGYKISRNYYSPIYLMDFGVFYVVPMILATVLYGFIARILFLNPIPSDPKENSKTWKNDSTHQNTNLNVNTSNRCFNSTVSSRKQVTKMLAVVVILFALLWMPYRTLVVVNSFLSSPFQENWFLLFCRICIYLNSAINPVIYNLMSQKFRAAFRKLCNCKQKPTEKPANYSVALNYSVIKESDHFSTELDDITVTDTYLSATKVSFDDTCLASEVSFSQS
Chain of Progesterone receptor (Homo sapiens) (P06401 whole entry, looked up): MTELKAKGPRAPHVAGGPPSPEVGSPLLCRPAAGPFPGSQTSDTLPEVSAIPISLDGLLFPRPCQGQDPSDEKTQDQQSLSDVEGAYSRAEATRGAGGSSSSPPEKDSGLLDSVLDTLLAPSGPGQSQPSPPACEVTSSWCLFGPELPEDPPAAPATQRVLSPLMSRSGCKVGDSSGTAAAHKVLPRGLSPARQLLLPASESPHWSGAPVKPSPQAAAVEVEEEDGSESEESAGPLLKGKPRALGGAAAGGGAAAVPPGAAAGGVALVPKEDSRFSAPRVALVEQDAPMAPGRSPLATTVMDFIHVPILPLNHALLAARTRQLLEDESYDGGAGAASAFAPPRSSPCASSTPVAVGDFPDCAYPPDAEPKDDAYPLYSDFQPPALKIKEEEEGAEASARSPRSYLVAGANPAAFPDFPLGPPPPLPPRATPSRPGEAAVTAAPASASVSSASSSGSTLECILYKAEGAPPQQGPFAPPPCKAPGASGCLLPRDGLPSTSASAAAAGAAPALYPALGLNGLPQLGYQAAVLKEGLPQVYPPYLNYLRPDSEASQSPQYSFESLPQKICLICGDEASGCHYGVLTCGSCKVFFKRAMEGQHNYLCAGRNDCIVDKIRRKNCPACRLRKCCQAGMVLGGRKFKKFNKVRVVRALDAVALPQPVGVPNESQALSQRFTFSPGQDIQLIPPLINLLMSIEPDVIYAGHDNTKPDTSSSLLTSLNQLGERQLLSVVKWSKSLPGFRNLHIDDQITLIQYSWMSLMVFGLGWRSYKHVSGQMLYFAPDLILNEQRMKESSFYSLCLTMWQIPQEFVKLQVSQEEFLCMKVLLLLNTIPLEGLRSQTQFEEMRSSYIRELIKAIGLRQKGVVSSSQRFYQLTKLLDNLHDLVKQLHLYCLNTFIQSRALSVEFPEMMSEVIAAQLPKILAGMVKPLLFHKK
Chain of Thyrotropin receptor (Homo sapiens) (P16473 whole entry, looked up): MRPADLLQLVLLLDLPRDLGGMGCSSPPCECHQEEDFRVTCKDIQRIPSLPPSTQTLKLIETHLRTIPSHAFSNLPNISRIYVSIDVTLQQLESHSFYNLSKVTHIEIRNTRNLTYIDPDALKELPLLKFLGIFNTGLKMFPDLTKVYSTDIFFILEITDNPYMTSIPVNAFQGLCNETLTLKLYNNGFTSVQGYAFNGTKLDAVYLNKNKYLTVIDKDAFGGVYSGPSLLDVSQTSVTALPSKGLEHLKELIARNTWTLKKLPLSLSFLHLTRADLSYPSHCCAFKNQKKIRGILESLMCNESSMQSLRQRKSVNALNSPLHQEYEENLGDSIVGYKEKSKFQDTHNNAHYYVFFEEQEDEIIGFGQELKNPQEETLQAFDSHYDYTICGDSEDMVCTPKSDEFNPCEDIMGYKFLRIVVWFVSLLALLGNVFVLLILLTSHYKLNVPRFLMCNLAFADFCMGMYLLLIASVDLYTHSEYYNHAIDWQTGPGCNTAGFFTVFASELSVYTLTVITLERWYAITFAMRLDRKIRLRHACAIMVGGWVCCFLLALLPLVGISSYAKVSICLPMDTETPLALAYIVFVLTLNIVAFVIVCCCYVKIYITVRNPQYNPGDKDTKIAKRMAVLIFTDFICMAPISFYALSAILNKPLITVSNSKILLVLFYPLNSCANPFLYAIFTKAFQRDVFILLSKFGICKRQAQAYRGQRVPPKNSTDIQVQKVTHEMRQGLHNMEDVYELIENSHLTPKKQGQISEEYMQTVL
Chain of Estrogen receptor (Homo sapiens) (P03372 whole entry, looked up): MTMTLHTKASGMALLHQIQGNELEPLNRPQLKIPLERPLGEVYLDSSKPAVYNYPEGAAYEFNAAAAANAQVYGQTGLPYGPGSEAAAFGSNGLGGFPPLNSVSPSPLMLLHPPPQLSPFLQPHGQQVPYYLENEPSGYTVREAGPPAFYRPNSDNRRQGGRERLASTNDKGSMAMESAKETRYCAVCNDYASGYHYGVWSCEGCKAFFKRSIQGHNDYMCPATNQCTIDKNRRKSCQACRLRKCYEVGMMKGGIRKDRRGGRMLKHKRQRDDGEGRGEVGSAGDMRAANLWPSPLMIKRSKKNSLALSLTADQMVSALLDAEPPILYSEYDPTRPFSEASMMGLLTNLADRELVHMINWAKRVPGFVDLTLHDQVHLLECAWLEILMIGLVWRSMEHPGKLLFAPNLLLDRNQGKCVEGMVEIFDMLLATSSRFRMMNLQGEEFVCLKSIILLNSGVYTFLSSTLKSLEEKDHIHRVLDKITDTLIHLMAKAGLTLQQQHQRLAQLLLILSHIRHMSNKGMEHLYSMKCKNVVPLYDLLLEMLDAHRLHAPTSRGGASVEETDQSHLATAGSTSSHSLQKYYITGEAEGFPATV
Chain of Estrogen receptor beta (Homo sapiens) (Q92731 whole entry, looked up): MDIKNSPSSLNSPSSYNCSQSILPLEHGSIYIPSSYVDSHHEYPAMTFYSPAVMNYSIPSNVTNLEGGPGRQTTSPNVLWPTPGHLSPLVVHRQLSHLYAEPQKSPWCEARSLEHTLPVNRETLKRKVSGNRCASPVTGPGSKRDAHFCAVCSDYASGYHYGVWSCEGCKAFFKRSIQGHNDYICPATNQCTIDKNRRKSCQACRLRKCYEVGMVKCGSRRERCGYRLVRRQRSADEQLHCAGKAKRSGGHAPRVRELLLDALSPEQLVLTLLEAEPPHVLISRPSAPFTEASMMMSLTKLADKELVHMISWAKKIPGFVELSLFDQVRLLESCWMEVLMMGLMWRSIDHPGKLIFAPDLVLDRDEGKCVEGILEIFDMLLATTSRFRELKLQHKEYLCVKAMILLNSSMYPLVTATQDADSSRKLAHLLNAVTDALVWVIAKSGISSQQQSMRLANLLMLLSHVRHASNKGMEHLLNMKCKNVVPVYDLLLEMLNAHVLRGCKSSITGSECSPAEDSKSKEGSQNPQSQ
Chain of Androgen receptor (Homo sapiens) (P10275 whole entry, looked up): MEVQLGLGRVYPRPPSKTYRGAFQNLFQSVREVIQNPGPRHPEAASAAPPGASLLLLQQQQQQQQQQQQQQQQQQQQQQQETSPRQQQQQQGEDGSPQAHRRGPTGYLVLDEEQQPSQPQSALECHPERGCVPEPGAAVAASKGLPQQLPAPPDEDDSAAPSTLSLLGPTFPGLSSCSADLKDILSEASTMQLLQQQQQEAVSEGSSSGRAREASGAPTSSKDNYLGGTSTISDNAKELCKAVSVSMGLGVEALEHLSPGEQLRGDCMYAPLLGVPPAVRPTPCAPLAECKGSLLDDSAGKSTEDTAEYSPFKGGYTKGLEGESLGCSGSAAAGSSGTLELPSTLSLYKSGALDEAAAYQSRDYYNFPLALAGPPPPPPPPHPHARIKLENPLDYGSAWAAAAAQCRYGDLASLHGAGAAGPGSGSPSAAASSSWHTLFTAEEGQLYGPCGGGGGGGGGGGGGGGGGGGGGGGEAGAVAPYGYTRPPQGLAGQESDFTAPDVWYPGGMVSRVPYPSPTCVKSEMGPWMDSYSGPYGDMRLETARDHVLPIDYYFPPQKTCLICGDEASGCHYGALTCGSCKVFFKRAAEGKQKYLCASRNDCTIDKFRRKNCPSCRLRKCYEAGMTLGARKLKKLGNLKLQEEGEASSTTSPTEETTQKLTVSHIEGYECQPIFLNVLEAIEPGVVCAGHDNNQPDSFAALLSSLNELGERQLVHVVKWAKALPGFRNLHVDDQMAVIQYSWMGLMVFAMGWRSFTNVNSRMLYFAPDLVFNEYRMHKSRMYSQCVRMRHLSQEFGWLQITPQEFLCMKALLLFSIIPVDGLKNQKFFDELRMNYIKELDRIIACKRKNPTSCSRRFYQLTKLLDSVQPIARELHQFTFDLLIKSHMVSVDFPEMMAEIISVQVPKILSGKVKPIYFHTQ

Turning to `CCOC(=O)COC(=O)c1cc(Oc2ccc(C(F)(F)F)cc2Cl)ccc1[N+](=O)[O-]`, the Potency result in [1], in experiment [2], in experiment [3], in experiment [4], in experiment [5] and in experiment [6] was “inactive” each time. For the same compound, the Potency entry in experiment [7], in experiment [8], in [9], in experiment [10], in experiment [11] and in experiment [12] was “inactive” throughout. Moreover, the Potency entry in [13] was “inactive”. The call in [14] was inactive.
For `N=c1ccn2c(n1)O[C@H]1[C@H](O)[C@@H](CO)O[C@H]12`, the Potency result in [15], in experiment [4], in experiment [16], in experiment [7], in experiment [9] and in experiment [10] was “inactive” in each case. The Potency entry in experiment [17], in experiment [11], in experiment [12], in experiment [13] and in [18] was “inactive” throughout. The outcome in experiment [14] was inactive.
Turning to `O=C(Nc1ccc(S(=O)(=O)N2CCOCC2)cc1)c1cc(Cl)ccc1NS(=O)(=O)c1ccc(Cl)s1`, the Potency in [15] is 26.6 µM (active). In addition, the Potency entry in experiment [16], in experiment [7], in experiment [9], in experiment [10], in [11] and in experiment [12] was “inactive” each time. For the same compound, the Potency result in [13] and in experiment [18] was “inactive” each time. Also, the outcome in experiment [14] and in [19] was inactive.
`CCCCCCCC/C=C\CCCCCCCC(=O)OCC`: the Potency result in [15], in [4], in experiment [7], in experiment [9], in [17] and in [11] was “inactive” each time. The Potency result in experiment [13], in experiment [18] and in experiment [20] was “inactive” throughout. Besides, the call in [14] was inactive.
Take `COc1cc2nc(N3CCN(C(=O)C4COc5ccccc5O4)CC3)nc(N)c2cc1OC` (stereo not drawn): the Potency result in [1], in [3], in experiment [4], in experiment [6], in experiment [7] and in [9] was “inactive” in each case. Further, the Potency entry in experiment [17], in experiment [12], in [13] and in experiment [18] was “inactive” throughout. Also, in experiment [14], the outcome was inactive.
On to `CC(C)(C)OCC1CO1` (stereo not drawn), for which the Potency result in experiment [1], in experiment [2], in experiment [3], in experiment [4], in experiment [6] and in [7] was “inactive” each time. Moreover, the Potency result in [9], in experiment [10], in experiment [11], in experiment [12], in experiment [13] and in [18] was “inactive” each time. Moreover, the outcome in experiment [14] and in experiment [19] was inactive.
`CC(=O)[O][Al]`: the Potency result in [15], in [4], in experiment [6], in experiment [7], in [9] and in [10] was “inactive” in each case. In addition, the Potency entry in experiment [11], in experiment [12], in experiment [13] and in experiment [18] was “inactive” in each case. Also, the compound was classed as inactive in experiment [14].
As to `CC/C=C\CCOC(=O)CC`, the Potency entry in [15], in experiment [4], in [6], in [7], in experiment [8] and in experiment [9] was “inactive” in each case. Besides, the Potency result in experiment [11], in experiment [12], in experiment [13] and in [18] was “inactive” each time. The outcome in experiment [14] and in experiment [19] was inactive.
On to `CN1CCC(N(Cc2cccs2)c2ccccc2)CC1`, for which the Potency entry in [1], in experiment [2], in [6], in experiment [16], in [7] and in [8] was “inactive” each time. For the same compound, the Potency entry in [9], in experiment [10], in experiment [13] and in [18] was “inactive” throughout. The Potency in experiment [11] is 23.7 µM (active); in [12] it was 15 µM (active). In addition, in [14], the compound was called inactive.

(Values after PubChem BioAssay (Tox21).)
